Reference: PubChem BioAssay AID868 (SRMLSC, 2007)
Hit rate of the full screen: of about 190,000 compounds, about 3,500 (1.8%) were called active.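 How the source made its calls: active means inhibition above a set limit, 3 SD over mean compound inhibition (cut at about 8.4% in these data); inactive means the rest.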 Many of the other results were omitted from the sample, so actives are more common in it than they were.

assay: RAM signaling blockers in budding yeast – dse1pr::URA3 reporter, 5-FOA selection, primary screen (AID 868);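 further: 0% = DMSO-only wells with no growth and 100% = 10 µM 1-NA-PP1 full growth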; conditions: S. cerevisiae dse1pr::URA3 reporter, 5-FOA growth OD615, 2 d; at 50 µM; active compounds read high; analog-sensitive cbk1-as2 kinase mutant strain

| Compound | inhibition |
| --- | --- |
| CN1/C(=C\C(=O)c2cccnc2Cl)C(C)(C)c2ccccc21 | 0.13% (inactive) |
| O=C(NCc1ccccc1)C1CCCN(c2nc3ccsc3c(=O)s2)C1 (stereo not given) | 3.39% (inactive) |
| Cn1nc(C(F)(F)F)c(C(=O)Nc2cccc(C(F)(F)F)c2)c1SCc1ccc(Cl)cc1 | 7% (inactive) |
| O=C(CCCN1C(=O)/C(=C/c2ccccc2)SC1=S)Nc1ccc(O)cc1 | 0.63% (inactive) |
| CCOC(=O)C1CCCN(C(=O)/C=C/c2ccc(OC)cc2)C1 (stereo not given) | 0.37% (inactive) |
| COc1ccc2cc(CCl)c(Cl)nc2c1 | 0.27% (inactive) |
| Oc1c(Cl)cc(Cl)c(Cl)c1Cc1c(O)c(Cl)cc(Cl)c1Cl | 12% (active) |
| O=C1CCC(CCC(=O)N2CCCC(C(=O)c3ccc(Cl)cc3)C2)=NN1 (stereo not given) | 2.49% (inactive) |
| CCc1ccc(C(=O)OCC(=O)Nc2cccc(S(=O)(=O)NC3=NCCCCC3)c2)cc1 | 0.26% (inactive) |
| CCNC(=O)CSc1nc(-c2ccccc2)cs1 | 0.79% (inactive) |
| COc1cc(NC(=O)COC(=O)CSc2ccc3ccccc3c2)c(C)cc1[N+](=O)[O-] | 2.2% (inactive) |
| COc1cc2ccccc2cc1C(=O)Nc1ccc(S(=O)(=O)Nc2cc(C)on2)cc1 | 9.69% (active) |
| COc1ccccc1Cc1nc(-c2ccc(C)cc2)no1 | 0% (inactive) |
| CCc1ccc(/C=C2\SC(N3CCOCC3)=NC2=O)cc1 | 2.12% (inactive) |
| CC1CCN(C(=S)c2cccc([N+](=O)[O-])c2)CC1 | -0.74% (inactive) |
| COc1ccc(C(=O)/C=C/Nc2ccccn2)cc1 | 2.71% (inactive) |
| O=C(CC1C(=O)NCCN1Cc1ccc(-c2ccccc2)cc1)NCc1ccncc1 (stereo not given) | -0.27% (inactive) |
| Nc1nc(-c2sc3nc4c(cc3c2N)CCCC4)nc(N2CCOCC2)n1 | 5.88% (inactive) |
| Cc1ccc(-c2csc3nnc(SCC(=O)NCc4ccco4)n23)cc1 | 0.13% (inactive) |
| CN1CCN(c2ccc(S(=O)(=O)N3CCCCC3)cc2NC(=O)Cc2ccccc2F)CC1 | 1.32% (inactive) |
| CCOC(=O)c1cnc(-c2ccccc2)nc1Oc1ccc(C)cc1 | 6.51% (inactive) |
| COc1ccc(C(=O)Nc2ccc(S(=O)(=O)NC(C)C)cc2)cc1 | 1.59% (inactive) |

| Compound | inhibition |
| --- | --- |
| COCc1c(C(=O)OCc2c(C)noc2C)oc2ccccc12 | 0.88% (inactive) |
| CCOc1cc(NC(=O)c2ccccn2)c(OCC)cc1NC(=O)c1ccc(OC)cc1 | 10.6% (active) |
| CC(C)(C)C(=O)N(Cc1ccccc1)c1ccccn1 | -0.12% (inactive) |
| O=C(CCN1C(=O)/C(=C/c2cccs2)SC1=S)NNC(=O)c1cccc(O)c1 | 9.69% (active) |
| COc1ccc(-n2cnnc2SCC(=O)Nc2cccc([N+](=O)[O-])c2)cc1 | 1.48% (inactive) |
| CC(C)C(=O)Nc1oc(-c2ccccc2)cc1C#N | 1.62% (inactive) |
| Cc1nccn1CCCNC(=O)CC1C(=O)NCCN1Cc1ccc(Cl)c(F)c1 (stereo not given) | -1.07% (inactive) |
| COc1ccc2[nH]c(C)c(CCN(Cc3cccs3)C(=S)Nc3ccccc3OC)c2c1 | 2.4% (inactive) |
| COC(=O)[C@H](C)[C@H]1C[C@]1(C)[C@H](NC(=O)OCc1ccccc1)c1ccccc1 | 8.31% (inactive) |
| O=C(NCc1ccco1)c1nc(-c2ccccc2)n(-c2ccccc2)n1 | 0.66% (inactive) |
| Cc1cccc(NS(=O)(=O)c2ccc(C)c(C(N)=O)c2)c1 | 0.63% (inactive) |
| CCN(CC)CC1(O)CCN(C(=O)c2ccc(Cl)c(Cl)c2)CC1 | 1.77% (inactive) |
| CCC1(C)Cc2c(sc3nc(SC)nc(N)c23)CO1 (stereo not given) | 1.97% (inactive) |
| Cc1sc2c(c1C)c(=O)n(-c1ccccc1)c(=O)n2CC(=O)NCC1CCCO1 (stereo not given) | 1.92% (inactive) |
| CN(C)c1ccc(C2Nc3ccccc3C(=O)N2NS(=O)(=O)c2ccccc2)cc1 (stereo not given) | 1.39% (inactive) |
| COc1ccc(NS(=O)(=O)c2ccc(NC(=S)NC(=O)CC(C)C)cc2)cc1 | 9.99% (active) |
| Cc1ccsc1C1C(C#N)=C(N)OC2=C1C(=O)CC(C)C2 (stereo not given) | 2.12% (inactive) |
| COCC(C)NCc1cc(Br)ccc1OC (stereo not given) | 1.56% (inactive) |
| CCc1nc(Nc2ccc3nccnc3c2)c2oc3ccccc3c2n1 | 12.5% (active) |
| Cn1c(=O)c(Sc2ccc(Cl)cc2)c(O)c2ccccc21 | 1.1% (inactive) |
| Brc1ccc(C2=CC(c3ccco3)n3ncnc3N2)cc1 (stereo not given) | 0.23% (inactive) |
| COC(=O)c1ccc(CN2CCC(CO)(Cc3ccc(OC)cc3)CC2)cc1 | 1.4% (inactive) |

| Compound | inhibition |
| --- | --- |
| O=C(/C=C/c1ccc(Cl)cc1)Nc1ccc(S(=O)(=O)Nc2ncccn2)cc1 | 8.46% (active) |
| Cc1ccc(NC(=O)c2cccnc2C(=O)Nc2ccc(C)cc2)cc1 | 2.98% (inactive) |
| N#Cc1ccc(C(=O)Nc2nc(-c3cccs3)c(C(=O)C(F)(F)F)s2)cc1 | 3.01% (inactive) |
| COc1ccc(S(=O)(=O)N(C)CC(=O)Nc2ccc3c(c2)OCCO3)cc1OC | 9.23% (active) |
| CN1C(=O)/C(=C\c2cc(Br)cs2)c2ccccc21 | 8.8% (active) |
| O=C(NCc1ccccc1)C1=C[C@@H](c2ccc(C(F)(F)F)cc2)C[C@@H](OCc2ccc(CO)cc2)O1 | 12.2% (active) |
| O=C(CSc1ccccc1)Nc1nnc(/C=C/c2ccccc2)s1 | 3.72% (inactive) |
| Cc1cccc(/C(N)=N/OC(=O)c2ccccc2Cl)c1 | -0.84% (inactive) |
| O=C(COC(=O)Cn1cnc2ccccc2c1=O)NCc1ccccc1Cl | 0% (inactive) |
| CCOC(=O)Cc1ncccc1C(=O)Nc1ccc(OC(F)(F)F)cc1 | -0.27% (inactive) |
| COC(=O)c1cc2occc2n1Cc1nc(-c2ccccc2C)oc1C | 10.4% (active) |
| Cc1ccc(CN2CCC(N3CCC(C(=O)NCC4CCCO4)CC3)CC2)o1 (stereo not given) | 1.95% (inactive) |
| COc1ccc(-n2cnc3cc(C(=O)NC4CCCC4)ccc32)cc1 | -0.87% (inactive) |
| COc1cc(/C=N/NC(=S)Nc2cccnc2)cc(OC)c1O | 0.73% (inactive) |
| CN(C)CCCO/N=C(\c1ccccc1)c1ccncc1 | 1.14% (inactive) |
| COc1ccccc1NC(=O)/C=C/C(=O)O | 2.02% (inactive) |
| COC(=O)c1sccc1NC(=O)c1csc2c1CCCC2 | 12% (active) |
| Nc1ccccc1SCc1cc([N+](=O)[O-])cc2c1OCOC2 | 0.13% (inactive) |
| O=C(NCCc1ccco1)c1nn(Cc2ccccc2)c(=O)c2ccccc12 | 11.2% (active) |
| CCOc1ccc(CN(Cc2ccco2)S(=O)(=O)c2ccc(-n3cnnn3)c(OC)c2)cc1 | 6.13% (inactive) |
| COc1ccc(OCC(=O)Nc2cc(C)c(Cl)cc2OC)c([N+](=O)[O-])c1 | 1.54% (inactive) |
